Results reported in PubChem BioAssay AID488837 (National Center for Advancing Translational Sciences (NCATS), 2010).
The whole screen tested about 330,000 compounds, of which about 20 (0.006%) were called active. Inconclusive results (about 1%) are left out. The entries come from a sample that favours actives as a whole. Unmarked numbers belong to inactive results. Calls follow the shape of the dose curve; as a rule, active = well fitted inhibition curve with a large enough effect; inconclusive = small, poorly fitted or top-dose-only effect, or effect the other way; inactive = flat fitted curve, though single readings scatter.

molecular target: Protein phosphatase EYA2 (Homo sapiens) (UniProt O00167); assay: qHTS Assay for Inhibitors of the Phosphatase Activity of Eya2; details: recombinant Eya2, OMFP fluorescence dephosphorylation (OMFP is methylfluorescein phosphate); series mostly up to 76.9 µM; activity, negative = inhibition: at the top concentration
Source text: The Eya family of proteins are essential co-activators of the Six1 transcription factor. Six1 is a developmental gene that is abnormally re-expressed in a large percentage of breast cancers. This over-expression plays a causal role in the initiation and metastatic development of breast cancers. The Eya family of proteins was also found to contain a unique HAD phosphatase domain with protein tyrosine phosphatase activity which can potentially play a role in Six1-mediated breast tumorigenesis. […] We have developed and optimized a 1536 well fluorescence-based HTS assay targeting the phosphatase activity of Eya2. Inhibitors found against Eya2 could serve as potential therapeutic tools to inhibit Six1-mediated breast tumorigenesis and to increase the efficiency of radiation and certain chemo therapy. These inhibitors could also be used as chemical probes to study the function of Eya2's phosphatase activity and its role in Six1-mediated breast tumorigenesis.
The Eya2 enzyme was kindly provided by the laboratory of Dr. Rui Zhao. The 3-O-methyl-fluorescein phosphate (OMFP) substrate and all buffer reagents were purchased from Sigma Aldrich. qHTS Assay Setup: 1. Buffer- 50 mM HEPES pH 7.5, 50 mM NaCl, 5 uM MgCl2, 0.05% BSA, 1 mM DTT. 2. OMFP Stock- 10 mM solution prepared in 100% DMSO and stored in single use aliquots at -20C. Assay Procedure- 1. Dispense 1.5 ul per well of Eya2 at 0.2 uM in black medium binding 1536 well Greiner plate 2. Transfer 23 nl of compound and control compound (EGTA) to plate 3. Incubate at ambient for 10 minutes 4. Dispense 1.5 ul per well of OMFP at 50 uM 5. Incubate at ambient for 10 minutes 6. Read on ViewLux using Excitation = 485 nm, Emission = 525 nm
% is scaled to controls: 0 for no effect and ±100 for the full control effect.

Sequence of Protein phosphatase EYA2 (Homo sapiens) (O00167 whole entry, looked up, the tested form may be a part): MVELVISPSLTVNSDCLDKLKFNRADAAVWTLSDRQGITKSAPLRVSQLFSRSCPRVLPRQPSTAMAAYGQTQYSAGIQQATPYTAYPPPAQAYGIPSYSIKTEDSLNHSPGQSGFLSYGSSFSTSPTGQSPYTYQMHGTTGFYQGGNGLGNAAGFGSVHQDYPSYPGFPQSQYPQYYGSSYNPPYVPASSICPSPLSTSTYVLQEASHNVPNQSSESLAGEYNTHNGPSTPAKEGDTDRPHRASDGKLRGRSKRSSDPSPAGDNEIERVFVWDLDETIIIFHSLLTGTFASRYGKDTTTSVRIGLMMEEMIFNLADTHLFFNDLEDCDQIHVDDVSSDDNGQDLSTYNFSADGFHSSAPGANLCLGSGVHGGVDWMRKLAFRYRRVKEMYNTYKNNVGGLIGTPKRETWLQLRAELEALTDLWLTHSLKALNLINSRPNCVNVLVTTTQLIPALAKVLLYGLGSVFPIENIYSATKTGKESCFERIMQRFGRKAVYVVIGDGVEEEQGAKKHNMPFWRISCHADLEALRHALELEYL

SMILES | activity, negative = inhibition
Clc1cccc(Cl)c1Cn1nnc(-c2cccs2)n1 | 6.83%
N/C(=N\OS(=O)(=O)c1cccc([N+](=O)[O-])c1)c1ccncc1 | 6.35%
CN(C)CCOc1cccc(Br)c1 | -8.41%
CSc1ccc(Cl)c(C(=O)OCC(=O)N2CCNC2=O)c1 | -9.57%
C#CCOCCOCCOCCNc1nc(N2CCN(C(=O)CCCCCCCCCCNC(=O)Cn3cc(CCCCCN)nn3)CC2)nc(N2CCN(C(=O)CCCCCCCCCCNC(=O)[C@H](CO)n3cc(CCCSC)nn3)CC2)n1 | -3.97%
N#Cc1cccc(OC(=O)c2ccc3c(=O)n4c(nc3c2)CCC4)c1 | 9.42%
O=C(COc1ccc([N+](=O)[O-])cc1)Nc1cccc(C(=O)Nc2ccccc2C(=O)O)c1 | -10.2%
CN(C(=O)CSc1nnc(-c2n[nH]c3ccccc23)o1)c1ccccc1 | -8.32%
COc1ccc(-n2nc3c(c2NC(=O)c2ccc(N4C(=O)CCC4=O)cc2)CSC3)cc1 | 4.7%
CCN(CC)c1ccc(S(=O)(=O)N2CCOCC2)cc1NC(=O)CSc1cccc[n+]1[O-] | -1.83%
CN(C)C(=O)CCc1ccc2c3c([nH]c2c1)[C@]1(C)[C@@H](C(=O)N2CCOCC2)C[C@H](CC(=O)NCCc2ccccn2)C(=O)N1CC3 | -11.1%
Cc1noc(NS(=O)(=O)c2ccc(NC(=O)c3oc4ccc(F)cc4c3C)cc2)c1C | 3.85%
CSCCC(NS(=O)(=O)c1ccc2c(c1)oc(=O)n2C)C(=O)NCc1ccccc1 (stereo not given) | 2.62%
Cc1ccc(-n2cc(CN(C)Cc3nccn3C)c(-c3cccc(C)c3)n2)cc1 | -7.18%
COc1ccc(C(=O)OCc2cc(=O)n3ccsc3n2)cc1F | 0.907%
CC(O)c1cccc(NC(=O)Cc2cccc3ccccc23)c1 (stereo not given) | -2.93%
COc1cc(NC(=O)c2ccccc2NS(=O)(=O)c2ccc(Cl)s2)cc(OC)c1 | 2%
CN1CCN(C(=O)c2ccccc2NC(=O)COc2ccccc2Cl)CC1 | -9%
CCN(CC)P(=O)(C(NC(=O)OC)C(F)(F)C(F)(F)C(F)(F)C(F)F)N(CC)CC (stereo not given) | -3.75% [at 15.4 µM]
CCC1Sc2ccc(S(=O)(=O)CCC(=O)NCc3cccs3)cc2NC1=O (stereo not given) | 3.37%
COc1ccc(-c2cc(C(F)(F)F)nc(S(C)(=O)=O)n2)cc1OC | -7.48%
CC(CC(=O)Nc1ccc(F)cc1F)S(=O)(=O)c1ccc2c(c1)NC(=O)CO2 (stereo not given) | -7.4%
O=C(Cc1ccccc1Cl)N1CCN(c2ccccn2)CC1 | -2.3%
COc1cc(C)c(S(=O)(=O)N2CCOCC2)c(C)c1C | -7.22%
CCC(=O)Nc1cc(C(F)(F)F)ccc1N1CCCC1 | -2.4%

SMILES | activity, negative = inhibition
O=C(NC1CCCC1)C(c1ccco1)N(C(=O)c1ccco1)c1ccc(F)cc1 (stereo not given) | 11.4%
CCCCCCCNc1nc(Cl)nc(NCCO)n1 | 1.64%
O=S1(=O)CCC(NC(=S)SCc2ccccc2Br)C1 (stereo not given) | -11.2%
CN(C)S(=O)(=O)c1ccc(N2CCCC2)c(C(=O)NCc2ccccc2)c1 | 15.5%
Cc1ccc(S(=O)(=O)N2CCC(Oc3ccc(-n4cnnn4)cc3)CC2)cc1 | -2.01%
COC(=O)c1ccc(CSc2ccc3nnc(-c4ccccc4)n3n2)o1 | 11.8%
COc1ccc(OC)c2c1sc(=NC(=O)CN1C(=O)CCC1=O)n2C | -8.43%
c1cc(-n2cnnn2)ccc1NC1=NCCC1 | 21.4%
Cc1ccc(C2(C(F)(F)F)N=C3Sc4cc(C)cc(C)c4N3C(=O)N2)cc1 (stereo not given) | -0.482%
CC(C)(O)C#Cc1ncc(C(F)(F)F)cc1Cl | -2.8%
COC(=O)C1CCCCN1C(=O)c1ccc(OC2CCN(C(C)=O)CC2)c(OC)c1 (stereo not given) | -0.803%
O=S(=O)(/C=C/c1ccccc1)NCCc1ccccn1 | -14.7%
Cc1ccc(OCc2nnc(NC(=O)OCC(C)C)s2)cc1 | -17.8%
CC(C)(C)c1cc2cccnc2n1Cc1ccccc1 | -13.3%
CC1=CC2=NC(=O)CC(C)(C(=O)N(CC(=O)NC(C)(C)C)Cc3ccccc3)N2C=C1 (stereo not given) | 13.6%
CCOc1ccc(CCNC(=O)CN2C(=O)NC3(CCc4ccccc43)C2=O)cc1OCC (stereo not given) | 14%
COc1ccc(C(C#N)Nc2ccc(C)cc2)cc1 (stereo not given) | -10.6%
Cc1ccccc1-n1nnnc1SCCCC(=O)c1ccc(F)cc1 | 2.34%
CCCN1Cc2cccc(C(=O)Nc3ccc(S(=O)(=O)N4CCCCCC4)cc3)c2C1=O | 14.1%
COc1ccc(-c2nc3ccccc3n2CCC(C)C)cc1OC | -6.08%
CCN1CCN(c2nc(Nc3cc(OC)ccc3OC)nc(Nc3cc(OC)ccc3OC)n2)CC1 | -6.37%
Cc1cccc(C)c1NC(=O)C1CCCN1C(=O)OC(C)(C)C (stereo not given) | -28.3%
C=CCC1(CC=C)CCCN1C(=O)c1cc(COc2ccc(-n3cncn3)cc2)on1 | -4.12%
O=S(=O)(Nc1ccc2nc(-c3ccco3)[nH]c2c1)c1ccccc1 | 1.38%
C#CCOCCOCCOCCNc1nc(N2CCN(C(=O)CCCCCCCCCCNC(=O)[C@H](CCCCN)n3cc(C)nn3)CC2)nc(N2CCN(C(=O)CCCCCCCCCCNC(=O)[C@H](CO)n3cc(CCCSC)nn3)CC2)n1 | -28%
